# Assay results published in PubChem BioAssay (NCI).
# The panel holds about 79,000 compounds, 15% with a hit somewhere; the sample as a whole holds those more often. Values without a mark were called inactive. Activity calls are given as the source filed them. Cut-off read from the data, not from the text of the source: active = growth inhibition above about 70%; inactive = the rest.
# Key:
# [1] = NCI Yeast Anticancer Drug Screen. Data for the rad50 strain (AID 155);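 note: 0% = growth of vehicle-only cultures of the same strain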; details: S. cerevisiae rad50 strain growth inhibition, active compounds read high
# In short: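 Yeast carrying a defined DNA repair defect were exposed to test compounds, and growth was compared with vehicle-treated controls to give percent inhibition.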
# [2] = NCI Yeast Anticancer Drug Screen. Data for the mec2-1 strain (AID 157); details: S. cerevisiae mec2-1 strain, active compounds read high
# In short: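 Readout is yeast growth inhibition, normalised to vehicle-treated controls, in the mec2-1 strain exposed to compound.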
# [3] = NCI Yeast Anticancer Drug Screen. Data for the sgs1 mgt1 strain (AID 161);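 note: 0% = growth of cultures given vehicle only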; details: S. cerevisiae sgs1 mgt1 strain, active compounds read high
# In short: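 This yeast growth screen uses a strain with defined DNA-repair lesions; compound-treated growth is compared with vehicle-treated growth.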
# [4] = NCI Yeast Anticancer Drug Screen. Data for the cln2 rad14 strain (AID 165);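 note: 0% = growth equal to vehicle treated cultures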; details: S. cerevisiae cln2 rad14 strain, active compounds read high
# In short: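 Relative to vehicle controls, growth inhibition of compound-treated cln2 rad14 yeast was recorded.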
# [5] = NCI Yeast Anticancer Drug Screen. Data for the bub3 strain (AID 167); details: S. cerevisiae bub3 mutant strain, active compounds read high
# In short: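 Compounds were applied to a genetically altered yeast strain carrying a cell-cycle control defect. Growth inhibition was scored against vehicle-treated controls.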
# [6] = NCI Yeast Anticancer Drug Screen. Data for the mlh1 rad18 strain (AID 175); details: S. cerevisiae mlh1 rad18 strain growth inhibition, active compounds read high
# In short: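 Test agents were incubated with a yeast strain of defined genotype (DNA damage repair defect). Inhibition of growth was derived by comparison with vehicle-exposed cultures.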
# [7] = at 5.0 µM (retest, dose inferred, filed as 0.5)
# [8] = at 50.0 µM (retest, dose inferred, filed as 5.0)
SMILES,"growth inhibition [1, 7]","growth inhibition [1, 8]",growth inhibition ([1]; at 50.0 µM),"growth inhibition [2, 7] [%]","growth inhibition [2, 8]",growth inhibition ([2]; at 50.0 µM),"growth inhibition [3, 7]","growth inhibition [3, 8]",growth inhibition ([3]; at 50.0 µM),"growth inhibition [4, 7]","growth inhibition [4, 8]",growth inhibition ([4]; at 50.0 µM),"growth inhibition [5, 7]","growth inhibition [5, 8]",growth inhibition ([5]; at 50.0 µM),"growth inhibition [6, 7]","growth inhibition [6, 8]",growth inhibition ([6]; at 50.0 µM)
COC1OC(CBr)C(OC(C)=O)C(OC(C)=O)C1OC(C)=O (configuration not stated),7%,-3%,5.9%,5,3%,13.2%,8%,3%,-3.6%,5%,30%,8.7%,6%,3%,82.3% (active),-2%,2%,18.9%
OCC1CCCCCCCCCCC1,-2%,90% (active),98.2% (active),0,66%,75.2% (active),1%,22%,94.3% (active),1%,30%,92.3% (active),10%,58%,94.7% (active),-1%,51%,89.2% (active)
CC1CCN(C(=S)NNC(C)c2cc3ccccc3cn2)CC1 (configuration not stated),45%,97% (active),82.5% (active),60,98% (active),75.7% (active),80% (active),97% (active),88.6% (active),82% (active),97% (active),84.9% (active),71% (active),97% (active),85.8% (active),50%,96% (active),86.8% (active)
O=[N+]([O-])c1ccc(CO)o1,10%,68%,93.1% (active),0,10%,38.8%,2%,14%,76.4% (active),3%,-2%,29.1%,0%,1%,26.7%,6%,33%,84.5% (active)
CCCn1c2ccccc2c2ccc3c(c21)C(=O)C=CC3=O,31%,69%,67.8%,27,80% (active),61.9%,37%,73% (active),70.7% (active),18%,35%,56.3%,37%,80% (active),65%,42%,77% (active),62.7%
CCN(CC)C(=O)N1CCN(c2cccc(Cl)c2)CC1,4%,58%,74% (active),0,84% (active),91.2% (active),5%,85% (active),90.2% (active),1%,50%,93% (active),4%,73% (active),85.7% (active),2%,76% (active),90.6% (active)
Cc1c2cnccc2c(C)c2c1c1ccccc1n2CCOC(=O)c1ccccc1,9%,94% (active),96.4% (active),-4,78% (active),87.8% (active),1%,81% (active),89.7% (active),39%,82% (active),75.2% (active),8%,87% (active),90.3% (active),10%,87% (active),91.5% (active)
O=C1c2ccc3c4ccccc4n(Cc4ccccc4)c3c2C(=O)N1c1ccccc1,87% (active),87% (active),92% (active),62,62%,93.4% (active),39%,39%,92.5% (active),75% (active),75% (active),92.2% (active),80% (active),80% (active),91.5% (active),47%,47%,91.3% (active)
O=[N+]([O-])c1cccn2nc(C3OC(CO)C(O)C3O)nc12 (configuration not stated),3%,13%,-11.2%,-3,-2%,-4.8%,0%,7%,-14.7%,3%,-4%,34.4%,0%,-1%,-11.4%,-2%,3%,-4.65%
O=c1cc(CSc2ccc(Cl)cc2)occ1O,3%,32%,44.5%,-2,17%,13.4%,3%,72% (active),87.2% (active),7%,18%,13.2%,-3%,4%,11.9%,2%,51%,55%
Cc1ccc(O)c(C(C)(C)c2ccccc2)c1,-8%,77% (active),99.5% (active),-5,94% (active),99.8% (active),-9%,43%,99.7% (active),-6%,90% (active),98.7% (active),-49%,95% (active),99.5% (active),-10%,94% (active),99.3% (active)
c1ccc2sc(SSN3CCOCC3)nc2c1,78% (active),99% (active),94.4% (active),28,98% (active),89.2% (active),18%,99% (active),66.8%,76% (active),97% (active),96.3% (active),64%,98% (active),86.4% (active),34%,99% (active),94% (active)
O/N=C1/CCCC/C1=C\c1ccc(Cl)c(Cl)c1,5%,99% (active),98.8% (active),1,99% (active),99.3% (active),28%,100% (active),99.2% (active),-6%,99% (active),99.2% (active),-3%,99% (active),99.3% (active),11%,96% (active),99.1% (active)
C[C@]12C[C@@H](c3ccccc3)Nc3ccccc3N1C(c1ccccc1)=NO2,-4%,68%,61%,10,74% (active),74.8% (active),-13%,70% (active),81% (active),5%,55%,37.2%,-7%,81% (active),62%,-19%,75% (active),73.5% (active)
O=C(CS)Nc1ccccc1,13%,89% (active),65.4%,18,91% (active),57.2%,14%,93% (active),61.1%,9%,87% (active),47.5%,3%,84% (active),56.2%,16%,95% (active),84.1% (active)
CN(C)[C@H]1CC[C@H]2[C@@H]3CCC4C[C@@H](NC(=O)NC(Cc5ccccc5)c5nccs5)CC[C@]4(C)[C@H]3CC[C@]12C (some centres not stated),4%,4%,67.5%,-16,-16%,63.9%,-11%,-11%,63.5%,-16%,-16%,47.9%,-17%,-17%,65.9%,-21%,-21%,59%
CCO/C=C1/N=C(c2cc(Cl)cc([N+](=O)[O-])c2)OC1=O,4%,-7%,11.7%,-2,12%,1.3%,-15%,2%,13.7%,18%,22%,-60.5%,6%,5%,-8.75%,-15%,6%,9.15%
O=C1CC(c2ccccc2)C(c2ccccc2)CO1 (configuration not stated),85% (active),99% (active),84.9% (active),35,99% (active),92.7% (active),52%,98% (active),91.5% (active),13%,98% (active),93.8% (active),56%,97% (active),94% (active),74% (active),99% (active),93.7% (active)
O=C(Nc1ccc(Cl)cc1)Nc1nnc(/C=C/c2ccc(Cl)c(Cl)c2)o1,-1%,-4%,-6.15%,1,-91%,19.4%,-1%,0%,3.6%,1%,-4%,-14.2%,-44%,7%,-4.75%,1%,-16%,-12.1%
